{"source": "paper PMC11006913", "test_in_all_cases": "PBM; 200 nM protein, PBS", "conditions_in_all_cases": "dsDNA, one strand shown", "key": {"HOXC10 [1]": {"molecular_target": "HOXC10 (Homo sapiens, UniProt Q9NYD6 254-340)", "sequence (Q9NYD6 254-340)": "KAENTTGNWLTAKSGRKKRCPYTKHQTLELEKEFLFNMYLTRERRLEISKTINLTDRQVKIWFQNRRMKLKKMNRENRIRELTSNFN"}, "ALX3 [2]": {"molecular_target": "ALX3 (Homo sapiens, UniProt O95076 139-225, N203Q)", "sequence (O95076 139-225 N203Q)": "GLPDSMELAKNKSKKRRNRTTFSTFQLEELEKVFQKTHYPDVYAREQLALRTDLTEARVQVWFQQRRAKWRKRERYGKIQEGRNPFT"}, "HOXC10 [3]": {"molecular_target": "HOXC10 (Homo sapiens, UniProt Q9NYD6 254-340, K271E)", "sequence (Q9NYD6 254-340 K271E)": "as the sequence (Q9NYD6 254-340) above, with K18E counted along it"}, "ALX3 [4]": {"molecular_target": "ALX3 (Homo sapiens, UniProt O95076 139-225)", "sequence (O95076 139-225)": "as the sequence (O95076 139-225 N203Q) above, with Q65N counted along it"}, "ALX3 [5]": {"molecular_target": "ALX3 (Homo sapiens, UniProt O95076 139-225, L168Q)", "sequence (O95076 139-225 L168Q)": "as the sequence (O95076 139-225 N203Q) above, with L30Q, Q65N counted along it"}, "ALX3 [6]": {"molecular_target": "ALX3 (Homo sapiens, UniProt O95076 139-225, L168V)", "sequence (O95076 139-225 L168V)": "as the sequence (O95076 139-225 N203Q) above, with L30V, Q65N counted along it"}, "ALX3 [7]": {"molecular_target": "ALX3 (Homo sapiens, UniProt O95076 139-225, N203S)", "sequence (O95076 139-225 N203S)": "as the sequence (O95076 139-225 N203Q) above, with Q65S counted along it"}, "NKX2-6": {"molecular_target": "T1, NKX2-6 (Homo sapiens, UniProt A6NCS4 118-204, R150C)", "T1 sequence": "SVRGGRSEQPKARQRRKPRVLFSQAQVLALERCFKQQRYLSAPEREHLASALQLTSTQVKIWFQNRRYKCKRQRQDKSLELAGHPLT"}, "MSX2 [8]": {"molecular_target": "MSX2 (Homo sapiens, UniProt P35548 130-214, R199I)", "sequence (P35548 130-214 R199I)": "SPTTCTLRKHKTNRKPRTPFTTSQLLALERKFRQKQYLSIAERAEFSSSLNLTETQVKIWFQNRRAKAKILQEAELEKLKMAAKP"}, "MSX2 [9]": {"molecular_target": "MSX2 (Homo sapiens, UniProt P35548 130-214)", "sequence (P35548 130-214)": "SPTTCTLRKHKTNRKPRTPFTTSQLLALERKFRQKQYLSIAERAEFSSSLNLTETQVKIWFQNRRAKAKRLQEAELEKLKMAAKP"}, "MSX2 [10]": {"molecular_target": "MSX2 (Homo sapiens, UniProt P35548 130-214, F161Y)", "sequence (P35548 130-214 F161Y)": "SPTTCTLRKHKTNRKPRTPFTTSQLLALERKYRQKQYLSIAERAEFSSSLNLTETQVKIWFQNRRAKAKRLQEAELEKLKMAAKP"}, "ALX4 [11]": {"molecular_target": "ALX4 (Homo sapiens, UniProt Q9H161 200-286)", "sequence (Q9H161 200-286)": "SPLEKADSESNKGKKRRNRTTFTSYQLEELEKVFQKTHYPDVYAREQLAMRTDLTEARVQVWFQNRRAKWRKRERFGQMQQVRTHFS"}, "ALX4 [12]": {"molecular_target": "ALX4 (Homo sapiens, UniProt Q9H161 200-286, Q225E)", "sequence (Q9H161 200-286 Q225E)": "as the sequence (Q9H161 200-286) above, with Q26E counted along it"}, "HOXD13 [13]": {"molecular_target": "HOXD13 (Homo sapiens, UniProt P35453 263-343, T313R)", "sequence (P35453 263-343 T313R)": "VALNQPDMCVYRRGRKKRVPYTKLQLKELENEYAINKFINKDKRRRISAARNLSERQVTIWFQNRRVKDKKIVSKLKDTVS"}, "HOXD13 [14]": {"molecular_target": "HOXD13 (Homo sapiens, UniProt P35453 263-343)", "sequence (P35453 263-343)": "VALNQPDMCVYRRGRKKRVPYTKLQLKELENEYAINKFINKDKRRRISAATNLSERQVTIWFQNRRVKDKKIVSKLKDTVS"}, "HOXD13 [15]": {"molecular_target": "HOXD13 (Homo sapiens, UniProt P35453 263-343, T313A)", "sequence (P35453 263-343 T313A)": "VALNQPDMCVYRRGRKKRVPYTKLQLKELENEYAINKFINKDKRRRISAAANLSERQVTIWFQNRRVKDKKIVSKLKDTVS"}, "HOXB6 [16]": {"molecular_target": "HOXB6 (Homo sapiens, UniProt P17509 132-218, K202E)", "sequence (P17509 132-218 K202E)": "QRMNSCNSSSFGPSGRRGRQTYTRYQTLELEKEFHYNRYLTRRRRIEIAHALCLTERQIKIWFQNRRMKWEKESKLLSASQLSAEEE"}, "HOXB6 [17]": {"molecular_target": "HOXB6 (Homo sapiens, UniProt P17509 132-218)", "sequence (P17509 132-218)": "as the sequence (P17509 132-218 K202E) above, with E71K counted along it"}}, "data": [{"sequence": "CCTGGGAC", "values": [{"measurement": "binding signal", "setting": "HOXC10 [1]", "result": "9.91 upbm affinity estimate (log intensity, higher = more binding, comparable within an allelic series)"}, {"measurement": "binding signal", "setting": "ALX3 [2]", "result": "7.73 upbm affinity estimate (log intensity, higher = more binding, comparable within an allelic series)"}, {"measurement": "binding signal", "setting": "HOXC10 [3]", "result": "9.99 upbm affinity estimate (log intensity, higher = more binding, comparable within an allelic series)"}, {"measurement": "binding signal", "setting": "ALX3 [4]", "result": "7.73 upbm affinity estimate (log intensity, higher = more binding, comparable within an allelic series)"}, {"measurement": "binding signal", "setting": "ALX3 [5]", "result": "7.73 upbm affinity estimate (log intensity, higher = more binding, comparable within an allelic series)"}, {"measurement": "binding signal", "setting": "ALX3 [6]", "result": "7.7 upbm affinity estimate (log intensity, higher = more binding, comparable within an allelic series)"}, {"measurement": "binding signal", "setting": "ALX3 [7]", "result": "7.68 upbm affinity estimate (log intensity, higher = more binding, comparable within an allelic series)"}]}, {"sequence": "GAGGCCTC", "values": [{"measurement": "binding signal", "setting": "HOXC10 [1]", "result": "10.1 upbm affinity estimate (log intensity, higher = more binding, comparable within an allelic series)"}, {"measurement": "binding signal", "setting": "NKX2-6", "result": "9.72 upbm affinity estimate (log intensity, higher = more binding, comparable within an allelic series)"}, {"measurement": "binding signal", "setting": "HOXC10 [3]", "result": "10.1 upbm affinity estimate (log intensity, higher = more binding, comparable within an allelic series)"}]}, {"sequence": "ACCGGGCT", "values": [{"measurement": "binding signal", "setting": "HOXC10 [1]", "result": "10.1 upbm affinity estimate (log intensity, higher = more binding, comparable within an allelic series)"}, {"measurement": "binding signal", "setting": "NKX2-6", "result": "9.65 upbm affinity estimate (log intensity, higher = more binding, comparable within an allelic series)"}, {"measurement": "binding signal", "setting": "HOXC10 [3]", "result": "10.1 upbm affinity estimate (log intensity, higher = more binding, comparable within an allelic series)"}]}, {"sequence": "AGTCGGCG", "values": [{"measurement": "binding signal", "setting": "HOXC10 [1]", "result": "10.1 upbm affinity estimate (log intensity, higher = more binding, comparable within an allelic series)"}, {"measurement": "binding signal", "setting": "MSX2 [8]", "result": "9.6 upbm affinity estimate (log intensity, higher = more binding, comparable within an allelic series)"}, {"measurement": "binding signal", "setting": "HOXC10 [3]", "result": "10.1 upbm affinity estimate (log intensity, higher = more binding, comparable within an allelic series)"}, {"measurement": "binding signal", "setting": "MSX2 [9]", "result": "9.58 upbm affinity estimate (log intensity, higher = more binding, comparable within an allelic series)"}, {"measurement": "binding signal", "setting": "MSX2 [10]", "result": "9.6 upbm affinity estimate (log intensity, higher = more binding, comparable within an allelic series)"}]}, {"sequence": "AGCGCTTG", "values": [{"measurement": "binding signal", "setting": "HOXC10 [1]", "result": "10 upbm affinity estimate (log intensity, higher = more binding, comparable within an allelic series)"}, {"measurement": "binding signal", "setting": "ALX4 [11]", "result": "7.96 upbm affinity estimate (log intensity, higher = more binding, comparable within an allelic series)"}, {"measurement": "binding signal", "setting": "ALX4 [12]", "result": "8.27 upbm affinity estimate (log intensity, higher = more binding, comparable within an allelic series)"}, {"measurement": "binding signal", "setting": "HOXC10 [3]", "result": "10.1 upbm affinity estimate (log intensity, higher = more binding, comparable within an allelic series)"}]}, {"sequence": "GGAGGCCC", "values": [{"measurement": "binding signal", "setting": "HOXC10 [1]", "result": "10 upbm affinity estimate (log intensity, higher = more binding, comparable within an allelic series)"}, {"measurement": "binding signal", "setting": "HOXD13 [13]", "result": "9.34 upbm affinity estimate (log intensity, higher = more binding, comparable within an allelic series)"}, {"measurement": "binding signal", "setting": "HOXD13 [14]", "result": "9.46 upbm affinity estimate (log intensity, higher = more binding, comparable within an allelic series)"}, {"measurement": "binding signal", "setting": "HOXC10 [3]", "result": "9.99 upbm affinity estimate (log intensity, higher = more binding, comparable within an allelic series)"}, {"measurement": "binding signal", "setting": "HOXD13 [15]", "result": "9.59 upbm affinity estimate (log intensity, higher = more binding, comparable within an allelic series)"}]}, {"sequence": "CGAAGGGC", "values": [{"measurement": "binding signal", "setting": "HOXC10 [1]", "result": "9.97 upbm affinity estimate (log intensity, higher = more binding, comparable within an allelic series)"}, {"measurement": "binding signal", "setting": "ALX3 [2]", "result": "7.68 upbm affinity estimate (log intensity, higher = more binding, comparable within an allelic series)"}, {"measurement": "binding signal", "setting": "HOXC10 [3]", "result": "10.1 upbm affinity estimate (log intensity, higher = more binding, comparable within an allelic series)"}, {"measurement": "binding signal", "setting": "ALX3 [4]", "result": "7.61 upbm affinity estimate (log intensity, higher = more binding, comparable within an allelic series)"}, {"measurement": "binding signal", "setting": "ALX3 [5]", "result": "7.69 upbm affinity estimate (log intensity, higher = more binding, comparable within an allelic series)"}, {"measurement": "binding signal", "setting": "ALX3 [6]", "result": "7.8 upbm affinity estimate (log intensity, higher = more binding, comparable within an allelic series)"}, {"measurement": "binding signal", "setting": "ALX3 [7]", "result": "7.67 upbm affinity estimate (log intensity, higher = more binding, comparable within an allelic series)"}]}, {"sequence": "CAATATGG", "values": [{"measurement": "binding signal", "setting": "HOXC10 [1]", "result": "10.7 upbm affinity estimate (log intensity, higher = more binding, comparable within an allelic series)"}, {"measurement": "binding signal", "setting": "HOXD13 [13]", "result": "10 upbm affinity estimate (log intensity, higher = more binding, comparable within an allelic series)"}, {"measurement": "binding signal", "setting": "HOXD13 [14]", "result": "10.5 upbm affinity estimate (log intensity, higher = more binding, comparable within an allelic series)"}]}, {"sequence": "GGCTAGCC", "values": [{"measurement": "binding signal", "setting": "HOXC10 [1]", "result": "9.92 upbm affinity estimate (log intensity, higher = more binding, comparable within an allelic series)"}, {"measurement": "binding signal", "setting": "HOXB6 [16]", "result": "8.91 upbm affinity estimate (log intensity, higher = more binding, comparable within an allelic series)"}, {"measurement": "binding signal", "setting": "MSX2 [8]", "result": "9.46 upbm affinity estimate (log intensity, higher = more binding, comparable within an allelic series)"}, {"measurement": "binding signal", "setting": "HOXD13 [13]", "result": "9.4 upbm affinity estimate (log intensity, higher = more binding, comparable within an allelic series)"}, {"measurement": "binding signal", "setting": "HOXD13 [14]", "result": "9.37 upbm affinity estimate (log intensity, higher = more binding, comparable within an allelic series)"}, {"measurement": "binding signal", "setting": "HOXC10 [3]", "result": "9.98 upbm affinity estimate (log intensity, higher = more binding, comparable within an allelic series)"}, {"measurement": "binding signal", "setting": "MSX2 [9]", "result": "9.52 upbm affinity estimate (log intensity, higher = more binding, comparable within an allelic series)"}, {"measurement": "binding signal", "setting": "HOXD13 [15]", "result": "9.39 upbm affinity estimate (log intensity, higher = more binding, comparable within an allelic series)"}, {"measurement": "binding signal", "setting": "MSX2 [10]", "result": "9.51 upbm affinity estimate (log intensity, higher = more binding, comparable within an allelic series)"}, {"measurement": "binding signal", "setting": "HOXB6 [17]", "result": "8.87 upbm affinity estimate (log intensity, higher = more binding, comparable within an allelic series)"}]}]}
